# Bioassay records from PubChem BioAssay.
# Hits are enriched below; roughly 12% of the tested compounds scored in any of these assays.
# Sm TGR block = qHTS Assay for the Inhibitors of Schistosoma Mansoni Peroxiredoxins | Schistosoma mansoni thioredoxin glutathione reductase (TGR), Q962Y6 | purified TGR, DTNB reduction, TNB absorbance 405 nm | Potency, µM (highest dose often 114 µM), inactives show at the highest dose activity change, negative = inhibition, usual class: inhibitors | actives 3% (n = 360,000); active = well fitted inhibition curve with a large enough effect; inconclusive = small, poorly fitted or top-dose-only effect; inactive = no such curve, though single readings can be large or run the other way; also: potency is read from the fitted curve at half-maximal effect; % is scaled to controls: 0 for no effect and ±100 for the full control effect; nearly all actives have a fitted effect of over 60% in size
#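 First, TGR (20 nM dispensed) and NADPH were mixed with compound. Second, a 15 min room-temperature incubation followed. Third, further NADPH and then DTNB were added to start the reaction. Finally, TNB absorbance was monitored kinetically.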
# FMDV inh = High Throughput Screening for Foot and Mouth Disease Virus Antivirals; FMDV antiviral cell-based qHTS; Potency, µM (titrated, usually from 57.9 µM), for the others: top-dose activity change, negative = inhibition, actives largely listed as inhibitors; actives 1.2% (n = 410,000); AID 1159524, 2015; calls by dose curve; tested in HEK293T cells; also: read-out not given here; potency is read from the fitted curve at half-maximal effect; % is scaled to controls: 0 for no effect and ±100 for the full control effect; nearly all actives have a fitted effect of over 45% in size
# CHX counter = Cycloheximide Counterscreen for Small Molecule Inhibitors of Shiga Toxin | cell reporter, cycloheximide protein synthesis inhibition counterscreen | max response, % | actives 12% (n = 300,000) | AID 2314, 2010; in the data active = max response mostly above about 13%, no sharp cut-off; inactive = mostly below about 14%; also: read at 38.3 µM for the half of the compounds with a filed dose; 0% is about no effect
# Shiga inhibitor = A qHTS for Small Molecule Inhibitors of Shiga Toxin; Vero cells, Shiga toxin protein synthesis inhibition reporter; inhibition, % at 38.7 µM; actives 9.2% (n = 290,000); in the data active = inhibition mostly above about 28%, no sharp cut-off; inactive = mostly below about 43%; also: 0% is about no effect
# Starred values were filed as active, the others as inactive; ? = inconclusive; . = not tested or not shown; + = active, no number.
SMILES,Sm TGR block,FMDV inh,CHX counter,Shiga inhibitor
Cc1nc(C(=O)N(Cc2cc3ccc(F)cc3nc2N2CCC(O)CC2)CC2CCCO2)cs1 (stereo not given),.,7%,.,.
O=c1c(CCc2ccccc2)nc2cnc(N3CCNCC3)nc2n1CCc1ccccc1,.,-7%,.,.
COc1ccc(N2C(=O)CC(Sc3nnc(-c4ccccc4F)n3C)C2=O)cc1 (stereo not given),2.8µM*,-10%,12,-4
Cc1cc(C)c2oc(-c3cccc(N)c3)nc2c1,9%,4%,52*,106*
O=C(Nc1ccc(Cl)cc1)/C(=C/c1ccc([N+](=O)[O-])cc1)c1nc2ccccc2s1,-13%,.,56*,115*
Cc1cc(C)c(NC(=O)CSc2nc(C)cc(C)c2C#N)c(C)c1,-1%,-12%,.,.
COc1ccc(OC)c(CC(=O)Nc2ccc3c(c2)CCC3)c1,1%,0%,5,21
O=C(/C=C/c1ccc(OCCCF)cc1)N1CCOCC1,?,57%,30*,66*
COc1ccc(CNC(=O)c2ccc(Cn3c(=O)c4cccn4c4cccnc43)cc2)cc1OC,8%,-1%,.,.
COC(=O)[C@@H]1C[C@@H](NC(=O)c2cnsn2)CN1Cc1ccc(Cl)cc1,.,3%,.,.
Cc1ccc(NC(=O)C(=O)NCC(c2ccc3c(c2)OCO3)N2CCN(c3ccccc3)CC2)cc1 (stereo not given),3%,-6%,.,.
COc1nc(C)ccc1-c1noc(-c2cccs2)n1,13%,13%,58*,140*
Cn1cc(S(=O)(=O)N2CCCCCC2)cc1C(=O)Nc1ccccc1F,-2%,-12%,.,.
O=C(Nc1ccc(N2CCN(C(=O)c3cccs3)CC2)cc1)c1cccc(F)c1,0%,1%,1,17
COc1ccc(/C=C2\N=C3CCCCCN3C2=O)cc1,47%,48%,41*,76*
COc1cccc(NC(=O)c2ccccc2Br)c1,-24%,76%,28*,.
COc1ccc(S(=O)(=O)NCC(c2ccco2)N2CCN(c3ccc(F)cc3)CC2)cc1C (stereo not given),4%,-25%,.,.
CC(=O)N1N=C(c2ccc(Cl)cc2)CC1c1ccc([N+](=O)[O-])cc1 (stereo not given),-25%,-17%,1,29
O=[N+]([O-])c1nn(-c2ccc3c(c2)OCCO3)n(O)c1=NCc1ccc(F)cc1,-14%,-10%,103*,92*
O=C(C1CCN(C2CC(=O)N(c3cccc(Cl)c3)C2=O)CC1)N1CCCC1 (stereo not given),22µM*,-15%,5,-23
COc1ccc(-c2nc(CS(=O)CC(=O)NC3CCCCC3)c(C)o2)cc1OC (stereo not given),35µM*,5%,12,1
O=c1ccc2ccc(Oc3ccc([N+](=O)[O-])cc3[N+](=O)[O-])cc2o1,40µM*,.,-4,3
Cn1c(O)c(N=Nc2ccc(F)cc2)c2ccccc21,-11%,35%,40*,35
O=C(COC(=O)c1cccs1)Nc1ccccc1,-3%,53%,51*,109*
c1ccc(N2CCN(c3ncnc4[nH]ncc34)CC2)cc1,-9%,?,.,.
SMILES,Sm TGR block,FMDV inh,CHX counter,Shiga inhibitor
CCCC(=O)NC(Oc1ccccc1Cl)C(Cl)(Cl)Cl (stereo not given),13µM*,.,-3,-17
Cc1cc(C(F)F)n2nc(C(=O)Nc3cccc(Cl)c3C)nc2n1,9%,-10%,.,.
CCc1ccccc1NC(=O)Nc1cc(C(=O)NCc2ccccc2OC)ccc1N1CCCC1,3%,-5%,.,.
CC(C)(C)c1cc(CN2CCC(O)CC2)cc(C(C)(C)C)c1O,7.9µM*,-10%,-8,24
Clc1ccc(CSc2ncccn2)cc1,12%,36%,32*,43*
COc1ccc(N=c2cc(-c3ccc(OC)cc3)oc3ccccc23)cc1,-4%,-18%,0,10
CC(=O)c1ccc(NC(=O)c2c3c(nc4ccccc24)C(=O)N(C2CCCCC2)C3)cc1,1%,-12%,.,.
CCn1c(=O)c(C(=O)Nc2ccccc2F)c(O)c2ccccc21,5%,8%,9.1*,43
CC(On1c(-c2ccccc2)nc2ccc(Cl)cc21)C(=O)O (stereo not given),.,24%,28*,56*
COc1cccc(-c2nc(NCCN3CCOCC3)c3ccccc3n2)c1,.,13%,.,.
CCc1ccc(N2C(=O)CS(=O)(=O)C23C(=O)N(Cc2ccccc2F)c2ccccc23)cc1 (stereo not given),42%,-4%,.,.
CCn1c(SCC(=O)N2c3ccccc3Sc3ccccc32)nnc1-c1ccco1,14µM*,.,1,-7
Cc1ccc(C)c(N2CCN(C(=O)CCS(=O)(=O)c3ccc4c(c3)CC(=O)N4C)CC2)c1,?,-1%,.,.
